In PubChem BioAssay (Tox21):
Several values for one entry are separate records, joined by “and”; a condition that tells them apart may be missing. Equal values may be shown once. Results filed as inconclusive are left out. Some structures have more than one record in an assay (separate samples or runs), and their calls can disagree. Activity calls are given as the source filed them. Unless noted, calls come from the whole dose curve; as a rule, active = well fitted curve in the direction sought with a large enough effect in the repeat runs; inconclusive = weak or mixed curves; inactive = no such curve, though single readings can be large; an effect the other way counts as inactive or inconclusive.

What was measured:
[1] = qHTS assay to identify small molecule agonists of the peroxisome proliferator-activated receptor delta (PPARd) signaling pathway - cell viability counter screen (AID 743211); note: nearly all actives have a fitted effect of over 55% in size; note: potency is the fitted concentration of half-maximal effect
Summary of the method: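 Multiplexed format: after the 2 h room-temperature LiveBLAzer B/G FRET step, CellTiter-Glo was added to the same wells. Luminescence after 30 min gave cell viability; compound exposure was 17 h at 37C.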

[2] = target: Peroxisome proliferator-activated receptor delta (Homo sapiens) (UniProt Q03181); experiment: qHTS assay to identify small molecule agonists of the peroxisome proliferator-activated receptor delta (PPARd) signaling pathway (AID 743212; calls by dose curve)
Sequence of Peroxisome proliferator-activated receptor delta (Homo sapiens) (Q03181 whole entry, looked up): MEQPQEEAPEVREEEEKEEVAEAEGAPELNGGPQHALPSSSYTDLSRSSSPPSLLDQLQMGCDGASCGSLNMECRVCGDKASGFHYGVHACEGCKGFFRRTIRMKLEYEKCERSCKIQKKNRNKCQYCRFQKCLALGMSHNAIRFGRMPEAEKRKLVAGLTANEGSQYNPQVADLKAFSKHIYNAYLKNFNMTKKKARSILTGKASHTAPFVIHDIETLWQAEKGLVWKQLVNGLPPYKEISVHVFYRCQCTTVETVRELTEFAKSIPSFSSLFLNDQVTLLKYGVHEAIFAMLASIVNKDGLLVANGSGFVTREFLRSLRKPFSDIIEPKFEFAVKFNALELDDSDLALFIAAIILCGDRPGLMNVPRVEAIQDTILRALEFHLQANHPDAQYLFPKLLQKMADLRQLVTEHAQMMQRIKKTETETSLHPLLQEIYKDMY
Summary of the method: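 Beta-lactamase reporter read by fluorescence (LiveBLAzer B/G FRET, 2 h, room temperature). Test agents, in DMSO, incubated at 37 C with PPARd-bla HEK293H cells.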

[3] = qHTS assay to identify small molecule antagonists of the peroxisome proliferator-activated receptor delta (PPARd) signaling pathway - cell viability counter screen (AID 743213); note: nearly all actives have a fitted effect of over 50% in size; note: potency is the fitted concentration of half-maximal effect
Summary of the method: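 PPARd-bla HEK293H cells (3000/well) got compound plus 300 nM L165041 agonist for 17 h at 37 C. Viability in the same wells came from CellTiter-Glo luminescence after 30 min at room temperature.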

[4] = target: Peroxisome proliferator-activated receptor delta (Homo sapiens) (UniProt Q03181); experiment: qHTS assay to identify small molecule antagonists of the peroxisome proliferator-activated receptor delta (PPARd) signaling pathway (AID 743215; active = well fitted inhibition curve with a large enough effect in the signal ratio in the repeat runs, not every such curve was filed as active; the % refers to the signal ratio;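 note: cells stimulated with agonist L165041 at 300 nM final during compound exposure; series mostly up to about 62 µM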)
Summary of the method: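 HEK293H GeneBLAzer PPARd UAS-bla reporter cells; cpd + L165041 300 nM final, 17 h 37 C; LiveBLAzer B/G FRET substrate 2 h RT; fluorescence intensity read-out. Antagonist mode.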

[5] = qHTS assay to identify small molecule agonists of the farnesoid-X-receptor (FXR) signaling pathway - cell viability counter screen (AID 743218); note: nearly all actives have a fitted effect of over 45% in size; note: potency is the fitted concentration of half-maximal effect
Summary of the method: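 Luminescence from CellTiter-Glo, read after 30 min at RT, reports viability of GeneBLAzer FXR-UAS-bla HEK 293T cells treated 16 h with compounds in the wells used for the beta-lactamase reporter.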

[6] = qHTS assay to identify small molecule antagonists of the farnesoid-X-receptor (FXR) signaling pathway - cell viability counter screen (AID 743221; active = well fitted cell-killing curve with a large enough effect in the repeat runs, not every such curve was filed as active; note: nearly all actives have a fitted effect of over 50% in size; note: potency is the fitted concentration of half-maximal effect)
Summary of the method: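 CellTiter-Glo, 30 min RT, luminescence; same wells as the LiveBLAzer FRET read. Cells: FXR-UAS-bla HEK 293T. Treatment: compound with chenodeoxycholic acid 50 uM final, 16 h at 37 C.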

[7] = target: Vitamin D3 receptor (Homo sapiens) (UniProt P11473); experiment: qHTS assay to identify small molecule agonists of the vitamin D receptor (VDR) signaling pathway (AID 743222; calls by dose curve)
Sequence of Vitamin D3 receptor (Homo sapiens) (P11473 whole entry, looked up): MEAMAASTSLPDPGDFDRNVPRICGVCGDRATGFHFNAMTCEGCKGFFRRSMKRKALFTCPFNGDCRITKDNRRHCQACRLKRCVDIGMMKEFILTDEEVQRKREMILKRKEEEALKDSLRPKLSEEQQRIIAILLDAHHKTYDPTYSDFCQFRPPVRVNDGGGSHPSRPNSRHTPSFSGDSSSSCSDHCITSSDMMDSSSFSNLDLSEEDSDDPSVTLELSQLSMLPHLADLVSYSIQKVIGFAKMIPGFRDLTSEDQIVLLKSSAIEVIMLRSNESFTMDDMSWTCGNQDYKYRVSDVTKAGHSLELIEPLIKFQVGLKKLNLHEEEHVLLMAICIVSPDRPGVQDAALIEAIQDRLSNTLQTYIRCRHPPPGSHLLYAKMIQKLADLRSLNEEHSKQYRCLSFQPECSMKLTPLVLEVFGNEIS
Summary of the method: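 Beta-lactamase reporter readout (LiveBLAzer B/G FRET, 2 h RT) in VDR-bla cells after 16 h compound treatment at 37C, 5% CO2; cells pre-incubated 4 h before pin transfer of DMSO solutions.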

[8] = target: Vitamin D3 receptor (Homo sapiens) (UniProt P11473); experiment: qHTS assay to identify small molecule antagonists of the vitamin D receptor (VDR) signaling pathway (AID 743223; active = well fitted inhibition curve with a large enough effect in the signal ratio in the repeat runs, not every such curve was filed as active; the % refers to the signal ratio)
Summary of the method: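 After VDR-bla cells are plated and left 4 h at 37C, DMSO-dissolved compounds and 3 nM (final) calcitriol agonist are added. Incubation continues 16 h at 37C; FRET beta-lactamase substrate then develops 2 h at room temperature.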

[9] = qHTS assay to identify small molecule agonists of the vitamin D receptor (VDR) signaling pathway - cell viability counter screen (AID 743224); note: nearly all actives have a fitted effect of over 50% in size; note: potency is the fitted concentration of half-maximal effect
Summary of the method: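 Cytotoxicity counter screen: VDR-bla cells, 16 h compound exposure at 37C, 5% CO2; CellTiter-Glo luminescence, 30 min RT, same wells as bla read.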

[10] = qHTS assay to identify small molecule antagonists of the vitamin D receptor (VDR) signaling pathway - cell viability counter screen (AID 743225); note: nearly all actives have a fitted effect of over 50% in size; note: potency is the fitted concentration of half-maximal effect
Summary of the method: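 Cytotoxicity toward the VDR-bla HEK 293T line was scored by ATP-based CellTiter-Glo luminescence, read in the wells already used for the beta-lactamase readout after 16 h compound treatment under 3 nM 1-alpha,25-dihydroxyvitamin D3 stimulation.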

[11] = qHTS assay to identify small molecule agonists of the NFkB signaling pathway - cell viability counter screen (AID 1159515; calls by dose curve; note: nearly all actives have a fitted effect of over 55% in size; note: potency is the fitted concentration of half-maximal effect)
Summary of the method: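 ME-180 NFkB-bla cells, 2,000/well; overnight attach; compound 5 hr, 37 C/5% CO2; LiveBLAzer substrate 1.5 hr RT; then CellTiter-Glo in same wells, 30 min RT, luminescence read.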

[12] = qHTS assay to identify small molecule agonists of the endoplasmic reticulum stress response signaling pathway (AID 1159516; active = well fitted activation curve with a large enough effect in the signal ratio in the repeat runs, not every such curve was filed as active; the % refers to the signal ratio)
Summary of the method: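 HeLa ESRE-bla reporter line; cpd 5 h, 37 C/5% CO2; LiveBLAzer B/G FRET substrate 2 h RT; ex 405, em 460/530 nm.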

[13] = qHTS assay to identify small molecule agonists of the endoplasmic reticulum stress response signaling pathway - cell viability counter screen (AID 1159517; calls by dose curve; note: nearly all actives have a fitted effect of over 50% in size; note: potency is the fitted concentration of half-maximal effect)
Summary of the method: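 Cytotoxicity of test compounds toward ESRE-bla HeLa cells was assessed after 5 hr exposure. The luminescent CellTiter-Glo signal was measured 30 min after reagent addition.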

[14] = qHTS assay to identify small molecule antagonists of the retinoid-related orphan receptor gamma (ROR-gamma) signaling pathway - cell viability counter screen (AID 1159520); note: nearly all actives have a fitted effect of over 50% in size; note: potency is the fitted concentration of half-maximal effect
Summary of the method: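 Tet-on ROR gamma CHO cells (1,000/well) were plated 4 hr, given compounds in DMSO for 2 hr at 37 C, then induced with 1 uM final doxycycline for 16 hr. Viability was read as ATP by CellTiter-Glo luminescence after 30 min.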

[15] = target: Nuclear receptor ROR-gamma (Homo sapiens) (UniProt P51449); experiment: qHTS assay to identify small molecule antagonists of the retinoid-related orphan receptor gamma (ROR-gamma) signaling pathway (AID 1159521; note: nearly all actives have a fitted effect of over 50% in size; note: potency is the fitted concentration of half-maximal effect)
Summary of the method: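 Readout: ONE-Glo luciferase luminescence, 30 min at room temperature. System: Tet-on RORγ CHO, RORE-LUC. Sequence: compound 2 h, doxycycline 1 uM final, 16 h at 37 C.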

[16] = target: Retinoic acid receptor RXR-alpha (Homo sapiens) (UniProt P19793); experiment: qHTS assay to identify small molecule agonists of the RXR signaling pathway (AID 1159527; calls by dose curve; note: nearly all actives have a fitted effect of over 35% in size)
Sequence of Retinoic acid receptor RXR-alpha (Homo sapiens) (P19793 whole entry, looked up): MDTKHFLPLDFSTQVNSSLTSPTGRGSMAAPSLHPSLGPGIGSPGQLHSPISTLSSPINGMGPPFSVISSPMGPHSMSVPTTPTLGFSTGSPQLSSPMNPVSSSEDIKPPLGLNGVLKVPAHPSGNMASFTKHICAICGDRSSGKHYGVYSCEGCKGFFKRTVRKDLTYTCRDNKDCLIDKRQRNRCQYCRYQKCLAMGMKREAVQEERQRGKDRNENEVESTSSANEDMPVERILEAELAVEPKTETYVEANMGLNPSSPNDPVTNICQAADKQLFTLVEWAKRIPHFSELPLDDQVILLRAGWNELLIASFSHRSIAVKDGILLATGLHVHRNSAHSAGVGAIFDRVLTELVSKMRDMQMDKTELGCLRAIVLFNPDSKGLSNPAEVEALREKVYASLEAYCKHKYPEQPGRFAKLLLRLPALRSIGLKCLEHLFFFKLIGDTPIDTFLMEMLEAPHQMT
Summary of the method: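 Reporter activation is measured as beta-lactamase activity via FRET substrate cleavage (emission 460/530 nm) in HEK 293T cells expressing an RXR-alpha-driven bla construct, following 16 hr compound exposure at 37 C.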

[17] = target: Bile acid receptor (Homo sapiens) (UniProt Q96RI1); experiment: qHTS assay to identify small molecule antagonists of the farnesoid-X-receptor (FXR) signaling pathway (AID 743217; active = well fitted inhibition curve with a large enough effect in the signal ratio in the repeat runs, not every such curve was filed as active; the % refers to the signal ratio; note: potency is the fitted concentration of half-maximal effect)
Sequence of Bile acid receptor (Homo sapiens) (Q96RI1 whole entry, looked up): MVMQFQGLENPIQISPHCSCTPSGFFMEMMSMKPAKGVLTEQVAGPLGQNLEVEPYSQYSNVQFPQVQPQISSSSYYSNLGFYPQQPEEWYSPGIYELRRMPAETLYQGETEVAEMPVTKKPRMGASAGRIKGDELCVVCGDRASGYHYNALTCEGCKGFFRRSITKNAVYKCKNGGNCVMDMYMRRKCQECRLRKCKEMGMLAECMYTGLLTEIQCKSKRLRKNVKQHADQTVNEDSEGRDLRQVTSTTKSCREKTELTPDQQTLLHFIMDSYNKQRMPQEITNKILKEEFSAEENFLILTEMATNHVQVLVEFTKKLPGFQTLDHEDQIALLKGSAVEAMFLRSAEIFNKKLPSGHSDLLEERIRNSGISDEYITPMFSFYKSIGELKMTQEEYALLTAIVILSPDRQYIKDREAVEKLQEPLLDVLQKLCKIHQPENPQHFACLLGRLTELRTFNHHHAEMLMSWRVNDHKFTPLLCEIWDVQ
Summary of the method: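 Read-out: beta-lactamase FRET fluorescence (LiveBLAzer B/G substrate, 2 h, room temperature) in GeneBLAzer FXR-UAS-bla HEK 293T cells. Compounds were co-dosed with 50 uM chenodeoxycholic acid (final) and incubated 16 h at 37 °C.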

[18] = target: Bile acid receptor (Homo sapiens) (UniProt Q96RI1); experiment: qHTS assay to identify small molecule agonists of the farnesoid-X-receptor (FXR) signaling pathway (AID 743220; active = well fitted activation curve with a large enough effect in the signal ratio in the repeat runs, not every such curve was filed as active; the % refers to the signal ratio)
Summary of the method: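 FXR-UAS-bla HEK 293T cells carrying a UAS-driven beta-lactamase reporter were plated for 5 h at 37C/5% CO2, then exposed to DMSO-dissolved Tox21 10K compounds for 16 h at 37C. A LiveBLAzer B/G FRET substrate was loaded for 2 h at room temperature before fluorescence reading.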

[19] = qHTS assay to identify small molecule agonists of the AP-1 signaling pathway - cell viability counter screen (AID 1159525; calls by dose curve; note: nearly all actives have a fitted effect of over 55% in size; note: potency is the fitted concentration of half-maximal effect)
Summary of the method: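 Each titration point was normalised to DMSO and tetra n-octyl ammonium bromide controls. The read was Cell Titer Glo luminescence after 30 min at RT, following 5 h compound exposure of ME-180 AP-1-bla cells at 37 °C.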

[20] = qHTS assay to identify small molecule agonists of the AP-1 signaling pathway (AID 1159526; calls by dose curve)

Measured: Potency

O=C1Nc2ccccc2C1(c1ccc(O)cc1)c1ccc(O)cc1
active: [11] 0.174 µM
not listed: [17] | [18] | [19] | [20]
inactive: all other assays above

OCCN1CCNCC1
60.5 µM (active) and inactive: [14]
not listed: [2] | [3] | [15]
inactive: all other assays above

COc1ccc(CCN2CCC(Nc3nc4ccccc4n3Cc3ccc(F)cc3)CC2)cc1
active: [1] 2.81 µM and 7.5 µM | [3] 3.16 µM and 23.7 µM | [5] 2.81 µM and 23.7 µM | [6] 7.07 µM and 29.8 µM | [9] 3.98 µM and 10.6 µM | [10] 6.3 µM and 23.9 µM | [11] 17.8 µM | [13] 31.6 µM | [14] 17.6 µM and 26.6 µM | [15] 9.9 µM and 11.9 µM
35.4 µM (active) and inactive: [19]
inactive: [18] | [12] | [20]

CCOC(=O)C(C)C(C)=O (stereo not drawn)
not listed: [1] | [2] | [3] | [7] | [8] | [17] | [18]
inactive: all other assays above

O=C(O)c1cn(-c2ccc(F)cc2)c2cc(N3CCNCC3)c(F)cc2c1=O
not listed: [1] | [7] | [8] | [17] | [18]
inactive: all other assays above

O=C(O)CCc1ccccc1
not listed: [8] | [14] | [17] | [18]
inactive: all other assays above

CC(C(O)c1ccc(O)cc1)N1CCC(Cc2ccccc2)CC1 (stereo not drawn)
not listed: [1] | [2] | [3] | [4] | [7] | [8] | [17] | [18]
inactive: all other assays above

CCC(C)(C)C(=O)O[C@H]1C[C@@H](C)C=C2C=C[C@H](C)[C@H](CC[C@@H]3C[C@@H](O)CC(=O)O3)[C@H]21
active: [6] 11 µM | [14] 9.44 µM | [15] 3.86 µM and 841 nM
not listed: [1] | [2] | [4] | [8] | [16] | [17] | [18]
inactive: all other assays above

CN(C)c1ccc2nc3ccc(=[N+](C)C)cc-3sc2c1
inactive and 21.9 µM (active): [10]
inactive: [5] | [18] | [11] | [12] | [13]
active: [17] 8.37 µM and 21.9 µM and 8.41 µM | [6] 21 µM and 49 µM | [9] 49 µM and 2.98 µM | [14] 16.6 µM and 13.7 µM | [19] 16.7 µM and 43.6 µM
inactive and 34.4 µM (active): [15]

CCCCOCCOC(=O)c1ccccc1C(=O)OCCOCCCC
30.2 µM (active) and inactive: [9]
47.9 µM (active) and inactive: [1]
not listed: [2] | [3] | [17] | [20]
inactive: all other assays above

O=C(O)c1cc(Cl)cc(Cl)c1
not listed: [1] | [7] | [8] | [17] | [18]
inactive: all other assays above

CCN1CCCC1CNC(=O)c1cc(S(=O)(=O)CC)c(N)cc1OC (stereo not drawn)
not listed: [2] | [3] | [17] | [18]
inactive: all other assays above

C=CC(=O)OCCCCCCOC(=O)C=C
44.2 µM (active) and inactive: [9]
inactive: [17] | [5] | [6] | [10] | [11] | [12] | [13] | [14] | [19]

CC1=C(C=O)C(C)(C)CC=C1
not listed: [1] | [2] | [3] | [4] | [8] | [17] | [18]
inactive: all other assays above

CCCCC/C=C/CC1CC(=O)OC1=O (stereo not drawn)
not listed: [1] | [2] | [3] | [4] | [17] | [18]
inactive: all other assays above

CC(C)(C)c1cc(C(C)(C)C)c(O)c(C(C)(C)C)c1
inactive and 49 µM (active): [19]
active: [1] 49 µM | [9] 38.9 µM
not listed: [5] | [7] | [8] | [16] | [17]
inactive: all other assays above

[Cl][In]([Cl])[Cl]
not listed: [8] | [14] | [17] | [18]
inactive: all other assays above
